# Measurements from PubChem BioAssay (NCATS).
# Records with an inconclusive call do not appear. Calls of active or inactive are those of the source. Unless noted, the call rests on the fitted dose curve; in most records, active means well fitted curve in the direction sought with a large enough effect; inconclusive means small, poorly fitted or top-dose-only effect, or another doubt; inactive means no such curve, though single readings can be large; an effect the other way counts as inactive or inconclusive.
# How the values were obtained:
# [1] = target: Cytochrome P450 3A4 (Homo sapiens) (UniProt P08684); test: qHTS Assay for Inhibitors and Substrates of Cytochrome P450 3A4 (AID 884); further: on the % scale 0 is the no-effect control and ±100 the full control effect; nearly all actives have a fitted effect of over 50% in size
# Outline: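 20 nM human CYP3A4 with 25 uM Luciferin-PPXE (at KM) in 200 mM KPO4, preincubated 10 min with compound; NADPH regeneration started a 60 min RT reaction. Luciferin detected by luminescence, normalized to 57 uM ketoconazole as full inhibition.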
# [2] = Confirmation and Secondary Assay for Modulators of Hemoglobin Beta Chain Splicing at IVS2 654 locus (AID 910); further: % of control where 0% means no effect
# Outline: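 HeLa cells stably carrying EGFP interrupted by mutant beta-globin IVS2-654 intron (CMV-driven) were treated with compound for 2 days at 37C; corrected splicing was scored as total peak GFP intensity per well (488 nm excitation, 500-520 nm emission).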
# [3] = Confirmation and Secondary Assay for Modulators of Hemoglobin Beta Chain Splicing at IVS2 705 locus (AID 930);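 further: HeLa cells stably expressing the EGFP-705 splicing reporter; GFP fluorescence per well restored by corrected splicing of the IVS2-705 intron in EGFP; % of control where 0% means no effect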
# Outline: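 HeLa cells stably carrying EGFP interrupted by mutant beta-globin intron 2 (IVS2-705) treated 2 days at 37C with compound; 500 nM antisense PNA as control. Correct splicing read as total peak GFP intensity per well by laser-scanning cytometry.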
# [4] = qHTS Assay for Lipid Storage Modulators (AID 1519; calls by dose curve; on activity change, negative = inhibition: on the % scale 0 is the no-effect control and ±100 the full control effect); settings: Drosophila S3 cells, BODIPY lipid droplet/cell ratio, laser cytometry, cells loaded with oleic acid; for activity change, negative = inhibition: at 57.5 µM (top of the series)
# Outline: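 Cells seeded at 5,000 per well were treated with compounds over a concentration series and loaded with oleic acid (400 uM, as added). Lipid droplet fluorescence (488 nm excitation, 500-530 nm channel) was read by laser-scanning cytometry and normalized to 20 uM Triacsin C.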
# [5] = target: Cytochrome P450 3A4 (Homo sapiens) (UniProt P08684); test: qHTS Assay for Activators of Cytochrome P450 3A4 (AID 885); further: nearly all actives have a fitted effect of over 65% in size
# Outline: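 Human CYP3A4 (20 nM) with Luciferin-PPXE at 25 uM (its KM) in 200 mM KPO4; 10 min compound preincubation, then NADPH regeneration and 60 min reaction at RT. Luciferin read by luminescence; normalized to 57 uM ketoconazole full inhibition.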
# [6] = measured here: cell count channel max response
# [7] = measured here: lipid channel max response
# Cytochrome P450 3A4 (Homo sapiens), sequence (P08684 whole entry, looked up): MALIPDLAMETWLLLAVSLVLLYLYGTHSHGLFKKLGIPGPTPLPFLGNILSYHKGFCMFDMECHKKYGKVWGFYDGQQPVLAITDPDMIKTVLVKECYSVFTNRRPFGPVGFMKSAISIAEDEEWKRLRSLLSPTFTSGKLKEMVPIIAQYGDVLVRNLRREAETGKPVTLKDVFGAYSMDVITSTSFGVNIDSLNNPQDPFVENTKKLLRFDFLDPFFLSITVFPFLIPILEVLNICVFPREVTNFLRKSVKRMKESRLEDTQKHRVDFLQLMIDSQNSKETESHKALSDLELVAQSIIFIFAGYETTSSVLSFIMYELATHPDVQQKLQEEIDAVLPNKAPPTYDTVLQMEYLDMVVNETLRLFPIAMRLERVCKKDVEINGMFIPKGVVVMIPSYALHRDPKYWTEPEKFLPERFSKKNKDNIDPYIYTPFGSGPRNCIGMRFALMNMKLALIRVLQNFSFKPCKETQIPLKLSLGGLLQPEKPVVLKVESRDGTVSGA
SMILES,Potency [1],Potency [2],Potency [3],"activity change, negative = inhibition [4]","max response [4, 6] [%]","max response [4, 7] [%]",Potency [5]
CCC(=O)OC1C2CC3=C4CC(=O)OC(c5ccoc5)[C@]4(C)CCC3[C@@](C)(C2=O)C(CC(=O)OC)C1(C)C (stereo not given in full),inactive,inactive,inactive,-15.8% (inactive),-7.4,-17,
CC(C)C(C)/C=C/C(C)C1CCC2C3=CC=C4CC(O)CCC4(C)C3CCC21C (stereo not given),inactive,inactive,inactive,4.22% (inactive),8.27,15.2,
CCOc1cccc(C(=O)c2ccc(O)c(O)c2O)c1,inactive,inactive,inactive,3.56% (inactive),9.44,-1.04,
CC1OC(n2cc(F)c(=O)[nH]c2=O)C(O)C1O (stereo not given),inactive,inactive,inactive,5.38% (inactive),14,19.9,
CC(=O)C1CCC2C3CCC4=CC(=O)CC[C@@]4(C)C3CC[C@]12C (stereo not given in full),inactive,inactive,inactive,4.88% (inactive),4.44,13.5,
COC1C(O)C(CO)OC1n1c(Br)nc2c(=O)[nH]c(N)nc21 (stereo not given),inactive,inactive,inactive,1.73% (inactive),0.309,3.63,
C=CCCCCCCCCCCCc1ccco1,inactive,inactive,inactive,3.13% (inactive),16.1,21.7,
COC(=O)/C=C/C(C)=C/C=C/C(C)=C/C=C/C=C(C)/C=C/C=C(C)/C=C/C(=O)O,inactive,inactive,inactive,5.02% (inactive),17.2,24.2,
O=c1c(O)c(-c2ccccc2)oc2ccccc12,,inactive,inactive,0.0192% (inactive),-10,-11.2,inactive
CCCCCCCCCCCCCCC(C(=O)O)C(O)(CC(=O)OC)C(=O)O (stereo not given),inactive,inactive,inactive,5.93% (inactive),16.5,25.2,
COC1=CC(=O)C(O)=C/C1=C\C=C\c1ccccc1,,inactive,inactive,-23.3% (inactive),-8.41,-29.1,inactive
O=c1c(O)c(-c2ccccc2)oc2cc(O)ccc12,,inactive,inactive,6.29% (inactive),-1.89,5.57,inactive
C#CCCCCCCCCCCCc1ccco1,,inactive,inactive,2.25% (inactive),8.94,11.4,inactive
CC1(C)OC2CC3C4CCC5=CC(=O)C=C[C@@]5(C)[C@]4(F)C(O)C[C@@]3(C)[C@]2(C(=O)CO)O1 (stereo not given in full),,inactive,inactive,-5.31% (inactive),-0.616,-3.49,
CC(C)=CCc1c2c(c(O)c3c(=O)c(O)c(-c4ccccc4)oc13)C=CC(C)(C)O2,,inactive,,0.956% (inactive),-0.903,-0.353,inactive
CCCCCc1c2c(cc(O)c1C(=O)O)OC(=O)c1c(cc(OC)cc1C(=O)CCCC)O2,,inactive,inactive,7.58% (inactive),12.3,21.9,inactive
CC1OC(OCC2OC(Oc3c(-c4ccc(O)c(O)c4)oc4cc(O)cc(O)c4c3=O)C(O)C(O)C2O)[C@@H](O)C(O)C1O (stereo not given in full),,inactive,inactive,4.3% (inactive),4.35,10.1,
C=CC(C1=CC(=O)C(OC)=CC1=O)c1ccc(O)cc1 (stereo not given),,inactive,inactive,12.9% (inactive),1.65,16.7,inactive
